In all, about 360,000 compounds went through this assay and about 1,300 (0.36%) were called active. This is one part of a sample in which actives are shown more often than they occur.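 The calls were made as follows: active = corrected activity change at or below -50% at 5 µM; inactive = the rest.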

The test can be described thus: cytotoxicity in KKLEB CF airway cells, primary screen, cytotoxicity control for CF NF-kB inhibitor project, cell-based, uHTS, fluorescence assay plates (AID 602141). Particulars: KKLEB CF airway cells viability, ATPlite luminescence, overnight; at 5 µM; hits give low values; cells stimulated with P. aeruginosa culture filtrate.
Consider `Cc1ccc2c(c1)N(C(=O)CCC(=O)N1CCc3ccccc3C1)CCO2`, for which the activity change (cytotoxicity) was -2.8% (inactive).
For `Cn1c(CCNS(=O)(=O)c2ccc(F)cc2)nnc1SCc1cccnc1` the value was -4.1% (inactive); for `CCCn1nnc2sc3c(c2c1=O)CCC(C)C3` (configuration not stated), -55.8% (active).
`COc1ccc(C(=O)CCC(=O)Nc2cccnc2)c(OC)c1`: the activity change (cytotoxicity) is -8.9% (inactive).
For `CC(C)CCn1c(=O)c2c(nc3n2CCCN3Cc2ccccc2)n(C)c1=O` the value was -20.8% (inactive).
For `Cc1c(CCO)c(=O)[nH]n1C(=O)c1c(F)cccc1F` the value was 1.8% (inactive); for `COC(=O)c1ccc(S(=O)(=O)NCc2ccccc2)n1C`, 9.6% (inactive).
In the case of `CN1c2ccc(C=O)c3c(C=O)ccc(c23)N(C)C1(C)C`, the activity change (cytotoxicity) is -67.5% (active).
Take `COC(=O)C1=C(NC(=O)C(C)(C)C)CCS1`: the activity change (cytotoxicity) was 2.3% (inactive).
For `O=C(Nc1cccc2ccccc12)c1onc2c1CCCC2` the value was 5.7% (inactive); for `S=C(NN=Cc1ccccn1)Nc1ccccn1`, -63.5% (active).
For `CCOc1ccc(-c2cc(C(=O)N/N=C/c3ccc(O)cc3)c3ccccc3n2)cc1` the value was -15.6% (inactive).
As to `O=C(Nc1nnc(-c2ccc(F)cc2)s1)c1c(F)cccc1Cl`, the activity change (cytotoxicity) was 7.4% (inactive).
For `O=C(/C(=N\O)n1cncn1)c1ccc(Br)cc1Br` the value was -5.9% (inactive); for `O=C(Nc1nnc(SCc2ccccc2Cl)s1)c1cccc([N+](=O)[O-])c1`, -35.3% (inactive); for `O=C(CNC(=O)c1cc(S(=O)(=O)N2CCOCC2)ccc1N1CCCC1)Nc1ccc(F)c(F)c1`, 8% (inactive).
On to `CCOC(=O)c1c(C)[nH]c(C)c1C(=O)CSc1nc(N)cc(N)n1`, for which the activity change (cytotoxicity) is 13.1% (inactive).
For `O=C(Nc1cccc([N+](=O)[O-])c1)N1CCc2ccccc2C1` the value was -12.4% (inactive).
For `CC(=O)c1cc(NC(=O)c2ccccc2)c(=O)oc1/C=C/N(C)C` the value was -6.9% (inactive); for `CCN1CCC2(CC1)N=C(c1ccc(F)cc1)C(=S)N2C(=O)c1ccc(C)cc1`, 2.3% (inactive).
For `COc1ccc(C(=O)Nc2ccccc2C(=O)N/N=C/c2ccc(O)c(OC)c2)cc1` the value was -87.3% (active); for `COc1cc(NS(=O)(=O)c2ccc(NC(=S)NC(=O)c3ccc(Br)cc3)cc2)ncn1`, 1% (inactive); for `COC(=O)c1ccc(CNC(=O)C2CCC(=O)N(Cc3ccccn3)C2)cc1` (configuration not stated), -4.5% (inactive).
For `CC(=O)Nc1ccc(S(=O)(=O)N2CCn3cccc3C2C)cc1` (configuration not stated), the activity change (cytotoxicity) is -3.5% (inactive).
For `CSc1nnc(NC(=O)c2nc(S(=O)(=O)Cc3ccc(C)cc3)ncc2Cl)s1` the value was -74.7% (active).
For `CC(=O)Nc1ccc(SCC(=O)NC(=O)c2ccc(Cl)cc2)cc1` the value was 8% (inactive); for `Cc1ccc2nc(-c3ccco3)c(Cc3cccc(Cl)c3)n2c1`, 6.4% (inactive).
For `O=C(NC(Nc1nc2ccc([N+](=O)[O-])cc2s1)(C(F)(F)F)C(F)(F)F)c1ccccc1` the value was -70.6% (active).
`O=C1CN(C(=O)c2ccccc2F)C(c2ccc(F)cc2)c2cc(F)ccc2N1` (configuration not stated): the activity change (cytotoxicity) is 11.6% (inactive).
For `COc1cccc(OCc2cc(/C=N/NC(=O)c3nc(Cl)c(Cl)c(N)c3Cl)ccc2OC)c1` the value was -5.4% (inactive); for `COc1cccc2c1C(=O)c1c(O)c3c(c(O)c1C2=O)CC(O)(C(C)=NNC(=O)c1ccc(Cl)c(Cl)c1)CC3OC1CC(N)C(O)C(C)O1` (configuration not stated), -53.3% (active).
For `Fc1ccc(-c2ccc(CNCc3ccccn3)o2)cc1Cl` the value was 5.4% (inactive); for `c1ccc2c(c1)OCC(c1nn3cnnc3s1)O2` (configuration not stated), 0.1% (inactive); for `CN(c1ccc2nc3ccccc3c(=O)n2n1)C1CCCCC1`, -54.1% (active).
In the case of `CCCCC(=O)Nc1c2c(nn1-c1ccc([N+](=O)[O-])cc1)CS(=O)(=O)C2`, the activity change (cytotoxicity) was -15.2% (inactive).
For `Cc1cccc(NC(=S)N2CCC(O)CC2)c1C` the value was -5.6% (inactive).
`COC(=O)c1cc(NC(=O)c2nn(C)c(=O)c3ccccc23)cc(C(=O)OC)c1`: the activity change (cytotoxicity) is -11.1% (inactive).
For `O=C(/C(=C/c1cccc(Cl)c1)c1nc2ccccc2[nH]1)c1ccccc1` the value was -62.2% (active); for `CC(C)CCOc1ccc(C(=O)C[N+]2(C)CCOCC2)cc1`, 1.8% (inactive); for `O=C(CSc1nc2nccnc2c(=O)n1Cc1cccs1)Nc1ccccc1F`, -10.3% (inactive).
For `COc1ccc(NC(=O)C2Cc3c(-c4ccc5c(c4)OCO5)ccnc3O2)cn1` (configuration not stated) the value was -19.2% (inactive); for `CCOc1ccc(S(=O)(=O)NCc2ccc3c(c2)OCO3)cc1C`, -0.2% (inactive).
For `COc1ccc(CNc2c(CO)cnc3c2cnn3C)cc1` the value was -62.1% (active); for `CSc1ccc(CNC(=O)c2ccc(NC(=O)C3=CSCCO3)cc2)cc1`, -31.3% (inactive).
Regarding `CCCCn1c(N)c(N(CC(C)C)C(=O)CN(C)S(=O)(=O)c2ccc(F)cc2)c(=O)[nH]c1=O`, the activity change (cytotoxicity) was 1.7% (inactive).
For `CCOc1ccc(NC(=S)NC(=O)/C=C/c2ccc(OC)cc2)c([N+](=O)[O-])c1` the value was -50.2% (active); for `Cc1ccc2c(c1)N(CC(=O)N1CCC(O)CC1)C(=O)CO2`, 7.7% (inactive).
For `CCCCC(c1nnnn1CS(=O)(=O)c1ccc(C)cc1)N1CCC(C(N)=O)CC1` (configuration not stated) the value was -15% (inactive).
For `O=C(OC12CC3CC(CC(C3)C1)C2)c1ccc(NCc2cc(O)ccc2O)cc1` the value was -63.4% (active); for `COCCN(C(=S)Nc1ccccc1OC)C1CCN(C(C)C)CC1`, -3.5% (inactive).
`O=C(C1CCN(S(=O)(=O)c2ccc(Br)s2)CC1)N1CCN(C2CCCCC2)CC1`: the activity change (cytotoxicity) was 13.7% (inactive).
As to `Cc1ccc(CNC(=O)COc2ccc(S(=O)(=O)NC(C)C)cc2)cc1`, the activity change (cytotoxicity) was -0.1% (inactive).
For `O=[N+]([O-])c1cc(S(=O)(=O)Nc2cccc(Cl)c2)ccc1N=Nc1c(O)[nH]c2ccccc12` the value was -80% (active); for `Cc1ccc2nc(-c3ccc(Br)cc3)cn2c1`, -30% (inactive).
For `O=c1c2ccccc2ncn1CCCCOc1ccccc1F` the value was 5.1% (inactive); for `Cc1ccc(C)c(NC(CC(=O)c2ccccc2)C(=O)OCC(=O)c2cccs2)c1` (configuration not stated), 5.7% (inactive); for `CC(Oc1ccc(F)cc1F)C(=O)/C=C/N(C)C` (configuration not stated), 4.1% (inactive).
For `COc1cc(C(=O)N(C)Cc2cccc(OC)c2OC)ccc1OCC(=O)Nc1cccc(C(F)(F)F)c1` the value was 7.7% (inactive); for `C=C(C)C(=O)O[C@H]1C/C(C)=C\C(=O)/C=C(\C)[C@H](O)[C@@H]2OC(=O)C(=C)[C@@H]21`, -78.6% (active).
As for `O=C(Cc1ccc(Cl)c(Cl)c1)Nc1ccc(SC(F)F)cc1`, the activity change (cytotoxicity) was -64.7% (active).
On to `O=C(O)Cc1ccc(NCc2ccccc2Cl)cc1`, for which the activity change (cytotoxicity) is 7.8% (inactive).
For `COc1ccc(CNc2nnnn2C)cc1` the value was 6.7% (inactive); for `CCCn1nnnc1NCc1ccc(OC)cc1`, 5.9% (inactive).
For `COc1ccccc1NC(=O)C1CCN(C(=O)c2ccc(C(C)(C)C)cc2)CC1` the value was 3.1% (inactive).
Regarding `Cc1ccc(/C=N/NC(=O)Cn2ccc(C(F)(F)F)n2)o1`, the activity change (cytotoxicity) was 10.5% (inactive).
For `CCOC(=O)c1c(C)[nH]c2c1-c1ccccc1C(=O)C2=O` the value was -91.6% (active); for `CCN(CC)CCn1c(/N=C/c2cc(Br)ccc2O)nc2ccccc21`, 2.8% (inactive).
For `COc1ccc(NC(=O)Cn2c(-c3ccc(OC)cc3)cn(-c3ccc(C)cc3)c2=O)cc1` the value was 12.5% (inactive).
Turning to `Cc1cnc(C(=O)Oc2cccc(Cl)c2Cl)cn1`, the activity change (cytotoxicity) was 14.6% (inactive).
For `O=C(CCN1CCCCC1)N=Nc1c(O)[nH]c2ccccc12` the value was -4.3% (inactive); for `O=C(NCCCN1CCCCC1)C1CC(=O)N(CCc2ccccc2)C1` (configuration not stated), -3.7% (inactive).
For `O=C(NCCSc1ncc(-c2ccccc2)[nH]1)c1ccco1` the value was 0.1% (inactive).
For `COc1ccc(C2SCCN2S(=O)(=O)c2ccccc2)cc1OC` (configuration not stated) the value was -14.9% (inactive).
For the compound `COc1ccc(S(=O)(=O)n2cnc3ccccc32)c(C)c1`, the activity change (cytotoxicity) was 0.5% (inactive).
On to `CC(=O)NC(c1cccc(F)c1)c1nc(-c2cccc(F)c2)cs1` (configuration not stated), for which the activity change (cytotoxicity) is -3.6% (inactive).
In the case of `CCCSc1nc2sc3c(c2c(=O)n1-c1ccc(OC)cc1)CCN(C)C3`, the activity change (cytotoxicity) was 6.6% (inactive).
`O=C(O)CSCC(=O)Nc1ccc(C(F)(F)F)cc1`: the activity change (cytotoxicity) is -4% (inactive).
For `Cc1cc2c(C)nc(N/N=C/c3ccccc3)nc2o1` the value was 16.3% (inactive); for `Cc1cccc(C(=O)O)c1[N+](=O)[O-]`, 14% (inactive); for `O=C(Nc1ccc(Br)cc1)c1cc(S(=O)(=O)Nc2ccccn2)ccc1Cl`, -6.3% (inactive).
For `COc1ccc(C)cc1NC(=O)CCCN1C(=O)NC(C)(C)C1=O` the value was 9.3% (inactive).
For `CCCNC(=O)c1c(Cl)cnn1-c1ccc(C)cc1` the value was 8.9% (inactive); for `COC(=O)c1sc(NC(=O)c2ccc(OC)cc2OC)nc1C`, -66.8% (active).
Take `Cc1cccc(-n2ncc(Cl)c(Cl)c2=O)c1`: the activity change (cytotoxicity) was -97.1% (active).
For `CC(CN1CCCCC1)OC(=O)c1ccccc1Cl` (configuration not stated) the value was 0.5% (inactive).
For `CC(=O)N(CN1C(=O)C2CC=CCC2C1=O)c1cccc(Cl)c1` (configuration not stated) the value was 8.7% (inactive).
For `Cc1ccc(-c2cc(N)on2)cc1` the value was -5.6% (inactive).
`CSc1cccc(NC(=O)CN2C(=O)COc3ccc(S(=O)(=O)N4CCOCC4)cc32)c1`: the activity change (cytotoxicity) is 6.5% (inactive).
For `O=S(=O)(Nc1ccccc1N1CCOCC1)c1ccc(Cl)s1`, the activity change (cytotoxicity) is 1.7% (inactive).
For `Cn1ccnc1-c1nnn(-c2ccc(F)cc2)n1` the value was -12.5% (inactive).
Consider `O=C(NCc1cccnc1)c1nc(-c2cccs2)no1`, for which the activity change (cytotoxicity) is -11.3% (inactive).
For `CC(C)C[C@H]1CN=C(Nc2ccccc2)N1CC1CCCCC1` the value was 3.3% (inactive).

Source of the values: PubChem BioAssay AID602141 (Sanford-Burnham Center for Chemical Genomics, 2011).
